TDP1 inh = blocks human tyrosyl-DNA phosphodiesterase 1 | Q9NUW8 | recombinant TDP1, AlphaScreen DNA substrate cleavage | Potency, µM (titrated, usually from 130 µM), without a hit: at the top dose activity change, negative = inhibition, most hits filed as inhibitors | 350,000 tested, 0.28% active; note: nearly all actives have a fitted effect of over 40% in size
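Recombinant human Tdp1 (E. coli-expressed, 1 nM final) preincubated with compounds 15 min at room temperature, then 5'-biotin/3'-phosphotyrosine-FITC DNA substrate (15 nM final) added for 5 min. AlphaScreen beads (10 ug/ml final) added 10 min; cleavage lowers signal.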
GCN5L2 inh = blocks human GCN5L2 histone acetyltransferase; GCN5L2 HAT assay, ThioGlo1 CoA-SH fluorescence; Potency, µM (doses to about 58.9 µM), for the others: top-dose activity change, negative = inhibition, actives largely listed as inhibitors; 390,000 tested, 0.21% active; AID 504327
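Compounds, pin-transferred from DMSO stocks, meet 20nM GCN5L2 for 15 min before the reaction begins with H3(1-25) peptide (75uM) and acetyl-CoA (70uM). Thiol-reactive ThioGlo1 reports CoA release over 20 min at room temperature.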
VDR inhibitor = inhibitors of human vitamin D receptor. VDR-SRC2-3 peptide fluorescence polarization, 2 h. Potency, µM, without a hit: max response, negative = inhibition, usual class: inhibitors. 400,000 tested, 0.93% active. AID 504847
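Reagent solutions, kept cold and dark, are dispensed first; compounds are then pinned in at 23 nl, plates briefly spun, and incubated 2 h at ambient temperature. Inhibition of VDR–SRC2-3 peptide binding is read by fluorescence polarization.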
PLK1 PBD block = blocks phosphopeptide binding to human PLK1 polo-box domain; Potency, µM, without a hit: max response, negative = inhibition, usual class: inhibitors; P53350; Plk1 PBD binding of FITC phosphopeptide, fluorescence polarization; 360,000 tested, 2.8% active; note: series mostly up to about 57 µM; nearly all actives have a fitted effect of over 65% in size
Target sequence (P53350 whole entry, looked up, the tested form may be a part): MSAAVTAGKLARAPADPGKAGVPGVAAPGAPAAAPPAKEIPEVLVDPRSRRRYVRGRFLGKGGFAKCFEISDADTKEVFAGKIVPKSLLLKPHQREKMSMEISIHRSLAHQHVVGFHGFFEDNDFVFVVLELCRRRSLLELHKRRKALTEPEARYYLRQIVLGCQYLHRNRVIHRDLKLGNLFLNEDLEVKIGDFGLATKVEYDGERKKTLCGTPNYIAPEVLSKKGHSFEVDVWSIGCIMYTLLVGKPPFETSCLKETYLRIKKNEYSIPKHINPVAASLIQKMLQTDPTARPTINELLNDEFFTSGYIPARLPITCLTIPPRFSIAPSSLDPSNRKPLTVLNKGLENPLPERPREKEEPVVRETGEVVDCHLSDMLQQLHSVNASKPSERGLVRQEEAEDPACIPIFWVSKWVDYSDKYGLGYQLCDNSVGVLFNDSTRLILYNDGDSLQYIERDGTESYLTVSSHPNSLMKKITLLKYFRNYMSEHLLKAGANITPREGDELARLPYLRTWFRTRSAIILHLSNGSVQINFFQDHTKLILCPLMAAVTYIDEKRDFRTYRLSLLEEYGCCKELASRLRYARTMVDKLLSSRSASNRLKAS
TDP1 cell noCPT = qHTS for Inhibitors of human tyrosyl-DNA phosphodiesterase 1 (TDP1): qHTS in cells in absence of CPT | DT40 Tdp1-/- hTDP1 cells, no CPT, ATP luminescence, 48 h | Potency, µM (series often up to 46.2 µM), inactives show at the top dose activity change, negative = growth inhibition, most hits filed as inhibitors | 420,000 tested, 15% active | AID 686978, 2013; note: nearly all actives have a fitted effect of over 55% in size
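Chicken DT40 Tdp1-/- cells stably complemented with human TDP1 were seeded at 400 cells/well with DMSO in place of 20 nM camptothecin. After compound pinning, cells grew at least 48 hr at 37 °C; viability read by CellTiter-Glo luminescence.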
DT40 TDP1 CPT = growth inhibition of DT40 Tdp1-/-;hTDP1 cells with camptothecin (screen for TDP1 inhibitors). chicken DT40 Tdp1-/-;hTDP1 cells + 20 nM CPT, ATP luminescence, 48 h. Potency, µM (series often up to 46.2 µM), inactives show at the highest dose activity change, negative = growth inhibition, usual class: inhibitors. 420,000 tested, 12% active. AID 686979; note: nearly all actives have a fitted effect of over 55% in size
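Chicken DT40 Tdp1-/- cells stably complemented with human TDP1 were seeded at 400 cells/well in medium containing 20 nM camptothecin, exposed to pin-transferred compounds, and grown at 37 °C for at least 48 hr. Viability was read as ATP luminescence.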
Active calls of the source: *; ? = inconclusive; . = no result given; ! = a repeat was not active; [ ] = remark or other dose. Most compounds without a hit are left out; they make up all but 18% or so of the library. Calls come from the whole dose curve; as a rule, active = well fitted curve in the direction sought with a large enough effect; inconclusive = small, poorly fitted or top-dose-only effect, or another doubt; inactive = no such curve, though single readings can be large; an effect the other way counts as inactive or inconclusive. % is set by controls: 0 for no effect and ±100 for the full control effect; potency is the fitted concentration of half-maximal effect.

SMILES	TDP1 inh	GCN5L2 inh	VDR inhibitor	PLK1 PBD block	TDP1 cell noCPT	DT40 TDP1 CPT
COc1ccc(-c2cn3nc(SCC(=O)Nc4cccc(C)c4C)ccc3n2)cc1	3%	1%	10%	.	?	15µM*
CNC(=O)c1cc2cc(OC)ccc2oc1=O	2%	-5%	0%	-2%	-1%	4%
Cc1ccc(C)c(N2C(=O)c3ccc(C(=O)Nc4ccccn4)cc3C2=O)c1	.	.	.	-3%	2%	1%
CCCCSc1nc2ccc(Nc3nc(N4CCOCC4)nc(N4CCOCC4)n3)cc2s1	-2%	?	-11%	-6%	21µM*	?
O=c1c2ccccc2n(Cc2cccc(F)c2)c(=O)n1C1CCCC1	-5%	-8%	11%	1%	23µM*	?
Cc1cc(N2O[C@]34C=C[C@]25C[C@@H](O)CC[C@]5(C)C3CC[C@]2(C)[C@@H]([C@H](C)/C=C/[C@H](C)C(C)C)CC[C@H]24)no1 (stereo partly specified)	.	-4%	?	24µM*	9.2µM*	12µM*
Cc1ccc(S(=O)(=O)N2[C@@H](c3ccc(Cl)cc3)C(C(=O)OC(C)(C)C)=CC[C@H]2c2ccc(Cl)c(Cl)c2)cc1	.	.	.	2%	15µM*	?
CCOC(=O)c1c(C)c(C(=O)NCc2cccnc2)c(C)n1CC	7%	1%	1%	-1%	-10%	0%
COc1ccc(-n2c(COc3ccc(Cl)cc3)nnc2SCc2ccc(C#N)cc2)cc1	0%	-7%	2%	-4%	23µM*	?
CSc1nc2ccccc2n1CC(=O)Nc1ccc(C)c(C)c1	0%	-2%	-12%	-7%	?	?
COc1ccc(-n2c(=O)cnc3cnc(Nc4ccccc4)nc32)cc1	.	-21%	-1%	.	-20%	?
Cc1ccc(NC(=O)CC2Sc3ccccc3NC2=O)c(C)c1 (stereo unspecified)	-2%[12.3 µM]	3%	3%	.	23µM*	?
CCOC(=O)c1cc2c(C)n(-c3ccc(C)cc3)c(C)c2ccc1=O	6%	-14%	7%	-13%	8.2µM*	15µM*
Cc1ccc(S(=O)(=O)Nc2cccc(C(=O)NCC(c3ccco3)N3CCCCC3)c2)cc1F (stereo unspecified)	0%	-1%	-18%	-4%	21µM*	?
COc1cccc(C(=O)Nc2cccnc2)c1	0%	0%	5%	-1%	-18%	-26%
CC(C)(C)CNC(=O)c1cccc2c1C(=O)c1ccc(N3CCCC3)cc1S2(=O)=O	0%	-4%	3%	13%	16µM*	21µM*
Oc1cccc(CN2CCN(c3ncc(Cc4ccccc4)cn3)CC2)c1	.	.	.	-2%	?	?
COc1ccc(C(=S)N2CCOCC2)cc1OC(=O)c1ccccc1Cl	10%	-11%	-21%	19µM*	-6%	1%
O=C(CCc1nc2ccccc2c(=O)[nH]1)NNC(=O)c1ccc(F)cc1	-2%	-8%	16%	2%	16%	-7%
Clc1nccnc1N/N=C/c1ccc(Br)cc1	.	-10%	3%	0%	-25%	?
CC(C)c1[nH]nc2c1C(c1ccco1)C(C#N)=C(N)O2 (stereo unspecified)	0%	-4%	-27%	-2%	?	-3%
COc1ccc(C2CC(=O)c3c([nH]c(C(=O)OC4CCCC4)c3C)C2)cc1OC (stereo unspecified)	5%	14%	-19%	.	-13%	-6%
O=[N+]([O-])c1c(N2CCN(CCO)CC2)nc2ccccn12	3%	?	-16%	1%	-11%	-2%
Cc1cccn2c(=O)c(C(=O)NCCc3ccccc3)cnc12	2%	-8%	0%	.	?	-26%
Clc1cccc(-n2ncc3c(Nc4ccc5c(c4)OCCO5)ncnc32)c1	8%	0%	21%	.	?	?
SMILES	TDP1 inh	GCN5L2 inh	VDR inhibitor	PLK1 PBD block	TDP1 cell noCPT	DT40 TDP1 CPT
CCCCOC(=O)C(C#N)c1nc2ccccc2nc1N1CCN(Cc2ccc3c(c2)OCO3)CC1 (stereo unspecified)	5%	-3%	-30%	-7%	18µM*	16µM*
CC(C)C[C@@H](CNCC(=O)[C@H](Cc1ccccc1)NC(=O)c1[nH]cnc1C(=O)N[C@H](CN)CC(C)C)NC(=O)c1nc[nH]c1C(=O)N[C@@H](CC(=O)O)C(=O)O	.	.	?	34µM*	-7%	0%
Cc1cc(NC(=O)c2cccc(COc3ccc(Br)cc3)c2)no1	0%	3%	-27%	-3%	8%	-2%
COc1ccccc1NC(=O)c1cc[n+](C)cc1	.	-2%	7%	-2%	-2%	0%
CCCCSCCCNC(=O)c1cn(C)c2ccc(S(=O)(=O)N3CCCCC3)cc2c1=O	-5%	-1%	-8%	.	-17%	-10%
CNc1c(NC(=O)c2ccc3c(c2)OCO3)c(=O)oc2ccccc12	0%	-6%	29%	-15%	7%	-18%
Cn1c(=O)n(C)c2cc([N+](=O)[O-])c(N3CCN(C(=O)C(C)(C)C)CC3)cc21	-6%	-14%	-17%	-7%	13µM*	16µM*
CCCCn1nnnc1C1(C)CCC(=O)N1Cc1ccc(OC)cc1 (stereo unspecified)	.	.	.	-6%	-12%	-11%
CCOCCCN1CC(=O)N2[C@@H](Cc3c([nH]c4ccccc34)C2(C)C)C1=O	.	-2%	-15%	-1%	?	?
O=C1CCCC(O)=C1C=Nc1ccc(O)cc1	5%	-13%	6%	-7%	26µM*	?
O=C(O)CCc1ccc(-c2ccc(Cl)cc2)n1-c1cccc(C(F)(F)F)c1	.	2%	?	.	-14%	-2%
CCOc1cc(-c2ccc(OC(=O)c3ccccc3)c(OC)c2)cc(=O)c2c(C)oc(C)c12	12%	-6%	4%	.	5.8µM*	6.5µM*
CC[C@]12c3[nH]c4ccc(Cl)cc4c3CCN1C(=O)[C@@H](CC(=O)NCCc1ccccn1)C[C@@H]2C(=O)N1CCN(C(=O)C2CC2)CC1	2%[56.1 µM]	-3%	-9%	-1%	?	?
CC(=O)NC1C(O)O[C@H](C(=O)O)[C@@H](O)[C@@H]1O (stereo partly specified)	11%	-22%	1%	.	.	.
COc1ccc(CNC(=O)c2nn(C)c3c2CS(=O)(=O)c2ccccc2-3)cc1	4%	2%	79µM*!	2%	?	?
CCOc1cc(-c2nnc(SCC(=O)NCCCOC)nc2-c2ccc(OC)c(OCC)c2)ccc1OC	0%	2%	4%	.	?	-26%
COc1cccc(NC(=O)NCc2ccccn2)c1	0%	-1%	-12%	-14%	13%	0%
CCc1nc(SCC(=O)Nc2nc3c(s2)CCCC3)c2ccccc2n1	9%	-3%	-24%	-7%	13µM*	18µM*
